In the supplement of paper PMC4206461:
A number with no mark means an inactive call.

Key:
[1] = system: Pseudomonas aeruginosa PA14 dppA1-A5 penta mutant + pBBR5.DppA1 (PA14_58350); test: respiration area under curve with compound as sole nitrogen source, 24 h (OmniLog AUC (arbitrary units)); higher = more respiration / better utilisation as nitrogen source, active = 2000 or more
Procedure: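 Biolog Phenotype MicroArray plates PM6-PM8: each di/tripeptide is the sole nitrogen source. Tetrazolium reduction was read in the OmniLog for 24 h at 37°C and summarised as area under the respiration curve (arbitrary units). Values below 2000 count as no respiration. Strain is the SBP penta mutant complemented with DppA1 on a plasmid under its native promoter. Lys/His/Cys peptides are excluded.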

[2] = system: Pseudomonas aeruginosa PA14 wild type; test: as above
Procedure: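 Biolog Phenotype MicroArray plates PM6-PM8: each di/tripeptide is the sole nitrogen source (IF-0 medium with succinate/ferric citrate and dye mix A). Tetrazolium reduction was read in the OmniLog every 15 min for 24 h at 37°C and summarised as area under the respiration curve (arbitrary units). The paper counts values below 2000 as no respiration and above 8000 as solid respiration. Replicate datasets are averaged.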

[3] = system: Pseudomonas aeruginosa PA14 dppBCDF deletion mutant; test: respiration area under curve with compound as sole nitrogen source, 24 h (OmniLog AUC (arbitrary units)); higher = more respiration / better utilisation as nitrogen source, active = 2000 or more; extreme values may be limits of the assay
Procedure: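 Biolog Phenotype MicroArray plates PM6-PM8: each di/tripeptide is the sole nitrogen source. Tetrazolium reduction was read in the OmniLog every 15 min for 24 h at 37°C and summarised as area under the respiration curve (arbitrary units). Values below 2000 count as no respiration. Strain is the dipeptide ABC transporter deletion mutant.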

Row | SMILES | respiration area under curve [1] | respiration area under curve [2] | respiration area under curve [3]
1 | CC(C)[C@H](N)C(=O)N[C@@H](CCC(N)=O)C(=O)O (plate: PM8) | 7140 (active) | 9290 (active) | 1010
2 | CC(C)[C@H](NC(=O)[C@@H](N)CCC(=O)O)C(=O)O (plate: PM6) | 2600 (active) |  | 0
3 | N[C@@H](Cc1ccccc1)C(=O)N[C@@H](Cc1ccccc1)C(=O)O (plate: PM7) | 5690 (active) |  | 2740 (active)
4 | C[C@@H](O)[C@H](N)C(=O)NCC(=O)O (plate: PM7) | 6220 (active) | 8140 (active) | 0.75
5 | CC(C)[C@H](N)C(=O)NCC(=O)O (plate: PM7) | 6900 (active) |  | 47.8
6 | NC(N)=NCCC[C@H](NC(=O)[C@@H](N)CCCN=C(N)N)C(=O)O (plate: PM6) | 8780 (active) |  | 9250 (active)
7 | N[C@@H](CCC(=O)O)C(=O)N[C@@H](Cc1ccc(O)cc1)C(=O)O (plate: PM6) | 1030 | 1140 | 44
8 | NCC(=O)NCC(=O)O (plate: PM6) | 2050 (active) |  | 98.5
9 | CC(C)C[C@H](N)C(=O)N[C@@H](CCCN=C(N)N)C(=O)O (plate: PM6) | 8260 (active) |  | 8540 (active)
10 | CC(C)C[C@H](N)C(=O)N[C@@H](Cc1ccccc1)C(=O)O (plate: PM6) | 4550 (active) |  | 3930 (active)
11 | NCC(=O)N[C@H](CC(=O)O)C(=O)O (plate: PM8) | 0 |  | 0
12 | O=C(O)[C@@H]1CCCN1C(=O)[C@@H]1CCCN1 (plate: PM7) | 8180 (active) |  | 0
13 | CC(C)C[C@H](N)C(=O)NCC(=O)NCC(=O)O (plate: PM8) | 8090 (active) | 10400 (active) | 5290 (active)
14 | C[C@H](N)C(=O)N[C@@H](CO)C(=O)O (plate: PM6) | 8180 (active) | 9550 (active) | 6740 (active)
15 | N[C@@H](Cc1ccc(O)cc1)C(=O)NCC(=O)O (plate: PM7) | 8600 (active) |  | 3760 (active)
16 | CSCC[C@H](N)C(=O)N[C@@H](CC(C)C)C(=O)O (plate: PM7) | 1540 | 2580 (active) | 247
17 | CC(C)C[C@H](NC(=O)[C@@H]1CCCN1)C(=O)O (plate: PM7) | 5560 (active) |  | 626
18 | O=C(O)[C@@H]1C[C@@H](O)CN1C(=O)[C@@H]1CCCN1 (plate: PM7) | 0 |  | 0
19 | NCC(=O)N[C@H](CO)C(=O)O (plate: PM8) | 408 | 641 | 0
20 | C[C@@H](O)[C@H](N)C(=O)N[C@@H](CCC(N)=O)C(=O)O (plate: PM8) | 10400 (active) |  | 454
21 | NCC(=O)N[C@@H](Cc1c[nH]c2ccccc12)C(=O)O (plate: PM6) | 49.2 |  | 0
22 | CC(C)C[C@H](NC(=O)CN)C(=O)O (plate: PM6) | 969 | 1880 | 0
23 | N[C@@H](CC(=O)O)C(=O)NCC(=O)O (plate: PM8) | 2620 (active) | 4290 (active) | 0
24 | O=C(O)[C@H](Cc1ccccc1)NC(=O)[C@@H]1CCCN1 (plate: PM7) | 6240 (active) | 7250 (active) | 3470 (active)
25 | N[C@@H](Cc1c[nH]c2ccccc12)C(=O)NCC(=O)O (plate: PM7) | 1010 |  | 6.75
26 | CC(C)[C@H](N)C(=O)N[C@@H](CCC(=O)O)C(=O)O (plate: PM8) | 2880 (active) |  | 0
27 | CC(C)C[C@H](N)C(=O)N[C@@H](CO)C(=O)O (plate: PM7) | 12700 (active) | 13500 (active) | 11800 (active)
28 | NC(N)=NCCC[C@H](NC(=O)[C@@H](N)Cc1c[nH]c2ccccc12)C(=O)O (plate: PM7) | 12000 (active) |  | 11800 (active)
29 | C[C@@H](O)[C@H](N)C(=O)N[C@@H](Cc1ccccc1)C(=O)O (plate: PM8) | 6440 (active) | 8640 (active) | 274
30 | C[C@@H](O)[C@H](N)C(=O)N[C@@H](CCCN=C(N)N)C(=O)O (plate: PM7) | 14200 (active) | 15400 (active) | 13800 (active)
